Screening results: PubChem, National Center for Advancing Translational Sciences (NCATS)
Shown are actives, neighbours in structure and some others; about 3.1% of the full set was active somewhere.
VDR inhibitor: blocks the human vitamin D receptor; P11473; VDR-SRC2-3 peptide fluorescence polarization, 2 h; Potency, µM, hits mostly inhibitors; hit rate 0.93% among 400,000
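After 23 nl compound addition and a short centrifugation, plates sat for 2 hours at ambient temperature; polarization of fluorescence then indicated loss of VDR binding to peptide SRC2-3.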
Vif-A3F inh: Vif-A3F binding inhibition; HeLa A3F-eYFP + Vif (tagged APOBEC3F with the HIV-1 protein that degrades it), YFP fluorescence increase; Potency, µM (doses to about 46.1 µM); hit rate 0.2% among 390,000; AID 602313; further: nearly all actives have a fitted effect of over 65% in size
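HeLa cells stably expressing A3F-eYFP plus Vif, plated and incubated overnight at 37 deg C, then exposed to compounds overnight at 37 deg C. Blocked degradation read as raised yellow fluorescence (Ex 488/Em 500-530).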
PLK1 PBD block: inhibitors of human PLK1 polo-box domain binding. AID 720504. P53350. hit rate 2.8% among 360,000. Potency, µM, actives largely listed as inhibitors. Plk1 PBD binding of FITC phosphopeptide, fluorescence polarization; further: series mostly up to about 57 µM; nearly all actives have a fitted effect of over 65% in size
Vif-APOBEC3G blk: blocks the Vif interaction with human APOBEC3G; HeLa A3G-eYFP + Vif (tagged APOBEC3G with the HIV-1 protein that degrades it), YFP fluorescence, overnight; Potency, µM (doses to about 46.1 µM), most hits filed as inhibitors; hit rate 0.076% among 410,000; AID 602310; further: nearly all actives have a fitted effect of over 60% in size
Target sequence (Q9HC16 whole entry, looked up): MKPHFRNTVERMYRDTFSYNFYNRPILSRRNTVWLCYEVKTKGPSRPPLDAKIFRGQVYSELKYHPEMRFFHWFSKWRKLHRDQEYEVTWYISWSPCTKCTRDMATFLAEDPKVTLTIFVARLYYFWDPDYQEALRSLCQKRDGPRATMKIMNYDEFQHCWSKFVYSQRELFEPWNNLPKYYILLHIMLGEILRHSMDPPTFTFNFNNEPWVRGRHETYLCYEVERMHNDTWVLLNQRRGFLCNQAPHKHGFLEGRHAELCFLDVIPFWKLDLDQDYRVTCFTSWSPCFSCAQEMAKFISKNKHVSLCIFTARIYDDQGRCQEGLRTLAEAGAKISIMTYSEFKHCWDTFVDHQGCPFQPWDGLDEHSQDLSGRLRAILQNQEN
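Read-out is eYFP fluorescence (Ex 488/Em 500-530) from Vif-expressing HeLa A3G-eYFP cells; more signal means A3G escaped Vif-mediated degradation. Cells plated overnight, compound pinned in, incubated overnight at 37 deg C.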
TSHR antagonist: antagonists of human thyroid stimulating hormone receptor. P16473. TSHR-expressing cells, TSH-stimulated cAMP HTRF, 2 h; stronger effect = lower value. activity change, negative = inhibition, % at 11.5 µM. hit rate 0.2% among 330,000. AID 504810;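 active means activity change below a set negative limit, meaning inhibition stronger than a set level, cut at about -70% in these data; inconclusive means activity change between two set negative limits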
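Inhibition of cAMP made by TSHR-expressing cells under TSH stimulation (4nM final, EC80; 2 h, 37 deg C) is quantified with a one-step lysis HTRF kit, anti-cAMP cryptate versus cAMP-d2.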
Of the large screens only hits and unclear results are named; the others gave an inactive call. Unless noted, the call rests on the fitted dose curve; in most records, active means well fitted curve in the direction sought with a large enough effect; inconclusive means small, poorly fitted or top-dose-only effect, or another doubt; inactive means no such curve, though single readings can be large; an effect the other way counts as inactive or inconclusive.

CC(=O)Nc1ccc(NC(=O)CCn2nnc3ccccc32)cc1	VDR inhibitor inconclusive, PLK1 PBD block 18.9µM
CN(C)c1ccc(/C=N\Nc2ccc([N+](=O)[O-])cc2[N+](=O)[O-])cc1Br	none (no result: VDR inhibitor, Vif-A3F inh, PLK1 PBD block, TSHR antagonist)
CCOc1ccc(-c2nn(-c3ccccc3)cc2/C=C2\SC(=S)N(C3CCS(=O)(=O)C3)C2=O)cc1 (configuration not stated)	Vif-A3F inh inconclusive, PLK1 PBD block inconclusive
O=C(CSc1ccccc1)N1CCCC(Nc2ccccc2)C1 (configuration not stated)	VDR inhibitor 20µM, PLK1 PBD block 8.4µM
CC(OC(=O)CSc1ccc([N+](=O)[O-])cc1)C(=O)NCc1ccco1 (configuration not stated)	none
O=[N+]([O-])c1ccc2[nH]c(=S)sc2c1	VDR inhibitor inconclusive (no result: TSHR antagonist)
CN(C)c1ccc(C=Nc2cncc3ccccc23)cc1	none (no result: VDR inhibitor, Vif-A3F inh, PLK1 PBD block, TSHR antagonist)
CC(C)(C)OC(=O)CC[C@@H](C(=O)NCCCCCCCCCCC(=O)N1CCN(C(=O)OC(C)(C)C)CC1)n1cc(CCCCCNC(=O)OC(C)(C)C)nn1	none
O=C1CC(c2ccccc2)Cc2[nH]c(=O)c(C(=O)O)cc21 (configuration not stated)	none (no result: VDR inhibitor, Vif-A3F inh, PLK1 PBD block, TSHR antagonist)
Nn1cnn(Cc2ccccc2)c1=S	PLK1 PBD block 24µM
O=C(c1ccccc1)N1CCc2ccccc21	none
CC(C)(C)C1CCc2c(sc(NC(=O)CSc3ncn[nH]3)c2C#N)C1 (configuration not stated)	PLK1 PBD block 19µM
COc1ccc(/C=C2/C(=O)N(c3ccccc3)N=C2C)cc1OC	PLK1 PBD block 3µM
COc1ccc(C2CC23N=C(c2ccccc2)OC3=O)cc1 (configuration not stated)	VDR inhibitor inconclusive, PLK1 PBD block 17µM
COc1ccc(C[C@@H]2CN3C(=NC[C@@H]3Cc3ccc(O)cc3)N2C[C@H](C)NC(=O)CCC2CCCCC2)cc1	PLK1 PBD block 26.7µM
COc1ccc(N2CC(O)=C(c3nc(-c4ccccc4)cs3)C2=N)cc1	VDR inhibitor inconclusive, PLK1 PBD block 13.4µM
CCN(Cc1cccc(S(=O)(=O)O)c1)c1ccc(C(=C2C=CC(=[N+](CC)Cc3cccc(S(=O)(=O)O)c3)C=C2)c2ccccc2S(=O)(=O)[O-])cc1	none (no result: VDR inhibitor, Vif-A3F inh, PLK1 PBD block, TSHR antagonist)
O=S(=O)(c1cccc2nsnc12)N1CCN(c2ccc(F)cc2)CC1	none
Oc1c(Br)cc(Br)cc1/C=N/c1nccs1	VDR inhibitor inconclusive, PLK1 PBD block 30µM
Cc1cccc(N2CCN(C(=O)C3CCC(=O)N(C4CC4)C3)CC2)c1C (configuration not stated)	VDR inhibitor inconclusive, PLK1 PBD block 7.5µM
Cc1ccc(Sc2ccc(/C=C3/C(=O)NN(c4ccccc4)C3=O)o2)cc1	VDR inhibitor inconclusive, PLK1 PBD block 5.97µM
CN[C@H](CC(C)C)C(=O)N[C@H]1C(=O)N[C@@H](CC(N)=O)C(=O)N[C@@H]2C(=O)N[C@H]3C(=O)N[C@H](C(=O)N[C@H](C(=O)O)c4cc(O)cc(O)c4-c4cc3ccc4O)[C@H](O)c3ccc(c(Cl)c3)Oc3cc2cc(c3O[C@@H]2O[C@H](CO)[C@@H](O)[C@H](O)[C@@H]2O[C@H]2C[C@](C)(N)[C@H](O)[C@H](C)O2)Oc2ccc(cc2Cl)[C@H]1O	none (no result: Vif-A3F inh, PLK1 PBD block, Vif-APOBEC3G blk)
COC(=O)c1ccc(N2NC(=O)/C(=C/c3cc(OC)c(OC)c(OC)c3)C2=O)cc1	VDR inhibitor 71µM, Vif-A3F inh inconclusive, PLK1 PBD block 8.4µM
COc1ccc(-c2coc3cc(OC(C)=O)ccc3c2=S)cc1	VDR inhibitor inconclusive, PLK1 PBD block 12µM (no result: TSHR antagonist)
Cc1cccc(C)c1Nc1oc(-c2ccccc2)nc1-c1ccccc1F	none (no result: Vif-A3F inh, PLK1 PBD block, Vif-APOBEC3G blk, TSHR antagonist)
COc1ccc(CCNS(=O)(=O)c2cccc([N+](=O)[O-])c2)cc1OC	none
C/C(=N\NC(=O)c1cccc(S(=O)(=O)Nc2ccccc2Cl)c1)c1ccc(-n2ccnc2)cc1	none
Cc1csc(NC(=O)c2sc3nc(-c4cccs4)ccc3c2N)n1	Vif-A3F inh 22.4µM, Vif-APOBEC3G blk inconclusive
Cc1ccc(/C=C2\SC(=S)N(C(Cc3ccccc3)C(=O)O)C2=O)cc1 (configuration not stated)	VDR inhibitor 50µM, PLK1 PBD block inconclusive
O=C(O)c1cccc(-n2sc3ccccc3c2=O)c1	VDR inhibitor 7.1µM, PLK1 PBD block 1.2µM, TSHR antagonist inconclusive
CSCCC1NC(=O)N(CC(=O)Nc2c(Cl)cc(Cl)cc2Cl)C1=O (configuration not stated)	PLK1 PBD block 8.4µM
O=C(CN1CCCC1)Nc1ccc(Cl)cc1C(F)(F)F	PLK1 PBD block 24µM
CCOc1ccc(NC(=O)CN(c2ccc(C)cc2)S(=O)(=O)c2cccs2)cc1	none (no result: PLK1 PBD block, TSHR antagonist)
Cc1noc(C)c1-c1nc(Nc2ccc(F)cc2)c2ccccc2n1	none (no result: Vif-A3F inh, PLK1 PBD block, Vif-APOBEC3G blk, TSHR antagonist)
O=C(Nc1ccc(Cl)cc1)Nc1ccc(Br)cn1	PLK1 PBD block 29.9µM
C=Cc1ccc(N=Cc2ccc(N(C)C)cc2)cc1	none (no result: VDR inhibitor, Vif-A3F inh, PLK1 PBD block, TSHR antagonist)
Oc1c(C(c2ccc(Cl)cc2)N2CCCC2)cc(Cl)c2cccnc12 (configuration not stated)	PLK1 PBD block inconclusive
O=C(Cn1c2ncccc2c(=O)n1-c1ccccc1)NCc1ccccc1Cl	none (no result: PLK1 PBD block, TSHR antagonist)
Cc1ccc(NC(=S)Nc2cccc3cnccc23)c(C)c1	PLK1 PBD block inconclusive
CCN(CC)C(=O)N1CCN(/[N+]([O-])=N/Oc2ccc([N+](=O)[O-])cc2[N+](=O)[O-])CC1	none (no result: VDR inhibitor, Vif-A3F inh, PLK1 PBD block, TSHR antagonist)
NNC(=O)CCn1nnc2ccccc21	none
O=C(Nc1ccc([N+](=O)[O-])cc1Cl)c1cc(Br)ccc1O	none (no result: Vif-A3F inh, PLK1 PBD block, TSHR antagonist)
O=C(O)c1ccc(/C=C2\SC(=S)N(Nc3ccccc3)C2=O)cc1	VDR inhibitor inconclusive, PLK1 PBD block 21µM
CCc1nnc(NC(=O)C2COc3ccccc3O2)s1 (configuration not stated)	none
COc1ccc(/C=C(/NC(=O)c2ccccc2)C(=O)NC2CCS(=O)(=O)C2)cc1 (configuration not stated)	VDR inhibitor inconclusive, PLK1 PBD block 15µM
O=C(O)c1cccc(N2C(=O)CCC2=O)c1	none (no result: VDR inhibitor, Vif-A3F inh, PLK1 PBD block, Vif-APOBEC3G blk)
C(=C\c1nc2ccccc2s1)/c1ccc2c(c1)OCO2	none (no result: VDR inhibitor, Vif-A3F inh, PLK1 PBD block, TSHR antagonist)
CCS(=O)(=O)C1=NN2C(=N)/C(=C\c3ccc(OCCOc4cccc(OC)c4)c(OC)c3)C(=O)N=C2S1	PLK1 PBD block 23.8µM
Cc1ccc(NCc2ccc(O)c3ncccc23)cc1	VDR inhibitor inconclusive, PLK1 PBD block 2.7µM
COC(=O)/C(=C\C=C\c1ccccc1)NC(=O)c1ccccc1	PLK1 PBD block 13µM
O=C(CSc1ccccn1)N1CCCC(Nc2ccccc2)C1 (configuration not stated)	PLK1 PBD block inconclusive
CSC1=NC2(CCN(C(=O)NC3CCCCC3)CC2)N=C1c1ccc(C)c(C)c1	none (no result: PLK1 PBD block, TSHR antagonist)
O=C(Nc1ccc2nc3n(c(=O)c2c1)CCCCC3)C(=O)N1CCN(c2ccccc2F)CC1	VDR inhibitor inconclusive, PLK1 PBD block 29.9µM, TSHR antagonist -121.8
COc1ccc(NC(=S)NC(NC(=O)CCl)C(Cl)(Cl)Cl)c([N+](=O)[O-])c1 (configuration not stated)	VDR inhibitor 89µM, PLK1 PBD block 12µM
C/C(Cc1ccccc1)=N\NC(=O)CNC(=O)c1ccc(Br)cc1	PLK1 PBD block 27µM
C/C(=N/NS(=O)(=O)c1cccc([N+](=O)[O-])c1)c1ccncc1	VDR inhibitor 28µM, PLK1 PBD block 3µM
CC(CCc1ccccc1)NS(=O)(=O)c1ccccc1 (configuration not stated)	none (no result: Vif-A3F inh)
COC(=O)C1C(=O)C2=C(CC1C)NC(=O)CC2c1cccc(C)c1 (configuration not stated)	PLK1 PBD block 26.7µM
